The structures appear in SMILES notation. Compounds without any hit were thinned out: in the full panel of roughly 83,000, 20% have a hit.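 Compound tested at a single concentration for 48 hours in 96-well plates; a percent growth value below 10 was scored as active.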 Unmarked numbers belong to inactive results. The source made the active and inactive calls.

We go through eight molecules from PubChem BioAssay (NCI).

Among the test systems are K-562 leukemia; MALME-3M melanoma; MDA-MB-231 breast; RXF 393 renal; SF-268 CNS; SF-295 CNS; SF-539 CNS; UACC-257 melanoma; M14 melanoma; HCT-15 colon; HT29 colon; SNB-75 CNS; SNB-19 CNS; U251 CNS; PC-3 prostate; SK-MEL-5 melanoma; UACC-62 melanoma; LOX IMVI melanoma; SK-MEL-2 melanoma; SK-MEL-28 melanoma.
Assay in all cases: NCI-60 one-dose screen, 48 h (100 = growth as untreated, 0 = no growth, -100 = all killed)
Holding throughout (conditions): 10 µM

Consider `Nc1ncn(C2OC(CO)C(O)C2O)c(=O)n1` (configuration not stated), for which the growth in the assay with K-562 leukemia is -24% (active); with MALME-3M melanoma, 15.1%; in the assay on MDA-MB-231 breast it was 0.46% (active); in the assay with RXF 393 renal, 10.6%; in the assay with SF-268 CNS it was 23.9%; in the assay on SF-295 CNS, 15.4%. In addition, the growth was -24.4% (active) in the assay on SF-539 CNS; 14.8% in the assay on UACC-257 melanoma; 1.16% (active) in the assay on M14 melanoma; -15.3% (active) with HCT-15 colon; 6.45% (active) with HT29 colon; -32.7% (active) in the assay on SNB-75 CNS. Further, the growth is 17.2% with SNB-19 CNS; 5.19% (active) with U251 CNS; -30.7% (active) in the assay on PC-3 prostate; 25.5% in the assay on SK-MEL-5 melanoma; -8.83% (active) in the assay with UACC-62 melanoma; -33.7% (active) with LOX IMVI melanoma. In addition, in the assay with SK-MEL-2 melanoma, the growth is -21.2% (active).
Turning to `Cc1ccc(NC(=O)NC2CCCCC2)cc1`, the growth with K-562 leukemia is 98%; in the assay with MALME-3M melanoma it was 108%; with MDA-MB-231 breast, 115%; in the assay on RXF 393 renal, 102%; in the assay with SF-268 CNS, 108%; in the assay with SF-295 CNS, 105%. Moreover, the growth in the assay on SF-539 CNS was 102%; in the assay on UACC-257 melanoma, 80.6%; in the assay on M14 melanoma, 107%; in the assay on HCT-15 colon it was 96.3%; in the assay on HT29 colon it was 101%; in the assay on SNB-75 CNS, 107%. For the same molecule, the growth in the assay with SNB-19 CNS is 102%; with U251 CNS it was 99.7%; in the assay with PC-3 prostate, 104%; in the assay on SK-MEL-5 melanoma, 100%; in the assay with UACC-62 melanoma it was 105%; in the assay on LOX IMVI melanoma, 96.3%. The growth with SK-MEL-2 melanoma was 92%.
In the case of `Cc1cc(Cc2cc(C)c(O)c(C)c2)cc(C)c1O`, the growth in the assay on K-562 leukemia is 13.2%; in the assay with MALME-3M melanoma, 46.5%; in the assay on MDA-MB-231 breast, 59.6%; with RXF 393 renal, 58.1%; with SF-268 CNS, 64.1%; in the assay on SF-295 CNS, 42.6%. Moreover, the growth in the assay with SF-539 CNS was 37.2%; in the assay on UACC-257 melanoma, 51.5%; in the assay on M14 melanoma, 29.9%; in the assay on HCT-15 colon, 38.2%; in the assay with HT29 colon, 88.1%; with SNB-75 CNS it was 48%. The growth with SNB-19 CNS is 66.6%; in the assay with U251 CNS, 49.6%; in the assay with PC-3 prostate, 75.1%; in the assay on SK-MEL-5 melanoma it was 38.9%; with LOX IMVI melanoma, 43.5%; with SK-MEL-28 melanoma, 70%. Moreover, in the assay with SK-MEL-2 melanoma, the growth was 6.12% (active).
For the molecule `O=C(Nc1cccc(-n2cc(-c3ccncc3)c(-c3cc(O)cc(Cl)c3)n2)c1)c1ccc(N2CCOCC2)c(C(F)(F)F)c1`, the growth with K-562 leukemia is -15.5% (active); in the assay on MALME-3M melanoma, -26.9% (active); in the assay with MDA-MB-231 breast, -48% (active); in the assay with RXF 393 renal it was -45.6% (active); with SF-268 CNS it was 52.7%; in the assay with SF-295 CNS, -35.4% (active). For the same molecule, the growth is 2.4% (active) in the assay with SF-539 CNS; 9.38% (active) in the assay on UACC-257 melanoma; -20.7% (active) in the assay on M14 melanoma; 6.25% (active) in the assay with HCT-15 colon; 16.9% in the assay with HT29 colon; 23.1% in the assay with SNB-75 CNS. The growth in the assay with SNB-19 CNS is 12.1%; with U251 CNS it was -9.64% (active); in the assay on PC-3 prostate, 19.1%; with SK-MEL-5 melanoma, 32.2%; in the assay with LOX IMVI melanoma, -48.7% (active); with SK-MEL-28 melanoma, -52.4% (active). Also, in the assay with SK-MEL-2 melanoma, the growth was 22.9%.
On to `O=[N+]([O-])c1ccc(Oc2cc(Cl)c(Cl)cc2Cl)c(C(F)(F)F)c1`, for which the growth in the assay with K-562 leukemia is 93.8%; in the assay on MALME-3M melanoma it was 107%; with MDA-MB-231 breast it was 96.4%; in the assay on RXF 393 renal, 96.4%; in the assay with SF-268 CNS, 101%; with SF-295 CNS it was 91.7%. Besides, the growth with SF-539 CNS is 95.3%; with UACC-257 melanoma it was 100%; in the assay with M14 melanoma, 101%; in the assay with HCT-15 colon it was 92.2%; in the assay with HT29 colon it was 105%; in the assay on SNB-75 CNS, 89.4%. Also, the growth is 111% in the assay on SNB-19 CNS; 97.9% in the assay on U251 CNS; 92.1% in the assay on PC-3 prostate; 96% with SK-MEL-5 melanoma; 97% with UACC-62 melanoma; 99.2% with LOX IMVI melanoma. The growth with SK-MEL-2 melanoma was 94.3%.
For the molecule `CN(C)C(=S)N/N=C\C=N/NC(=S)N(C)C`, the growth is 1.44% (active) in the assay on K-562 leukemia; 58.5% in the assay with MALME-3M melanoma; 37.3% with MDA-MB-231 breast; 55.4% in the assay on RXF 393 renal; 84.6% in the assay on SF-268 CNS; 68.8% with SF-295 CNS. In addition, the growth in the assay on SF-539 CNS is 84.6%; with UACC-257 melanoma, 33.4%; with M14 melanoma, 47.9%; with HCT-15 colon it was 31.5%; in the assay with HT29 colon, 13.5%; in the assay with SNB-75 CNS, 64%. For the same molecule, the growth in the assay on SNB-19 CNS was 90.3%; in the assay with U251 CNS, 42.8%; in the assay on PC-3 prostate, -18.4% (active); in the assay with SK-MEL-5 melanoma, 64.8%; in the assay with UACC-62 melanoma, 73.2%; in the assay on LOX IMVI melanoma it was 43.9%. Further, the growth in the assay on SK-MEL-2 melanoma was 85%.
Turning to `COC(=O)[C@@H]1[C@H](O)[C@H](C)[C@H](O)[C@@](C)(O)/C=C\C=C(C)C(=O)Nc2c(C)c(OC(C)=O)c3c(c2O)C(=O)C(C)=C2OCOC(=C23)C(C)=C[C@@](C)(O)[C@H](O)[C@@H](C)[C@H]1OC(C)=O`, the growth with K-562 leukemia is 89%; with MALME-3M melanoma, 101%; in the assay on MDA-MB-231 breast, 98.8%; in the assay on RXF 393 renal, 104%; in the assay with SF-268 CNS it was 113%; with SF-295 CNS, 98%. For the same molecule, the growth with SF-539 CNS is 100%; in the assay with UACC-257 melanoma it was 107%; with M14 melanoma, 122%; in the assay with HCT-15 colon, 74.7%; with HT29 colon it was 111%; with SNB-75 CNS, 81.9%. In addition, the growth in the assay on SNB-19 CNS was 112%; in the assay on U251 CNS it was 104%; in the assay on PC-3 prostate, 22%; in the assay on SK-MEL-5 melanoma it was 98%; with UACC-62 melanoma it was 97.8%; in the assay on LOX IMVI melanoma it was 104%. Also, the growth in the assay on SK-MEL-2 melanoma was 117%.
On to `CC(=O)N1N=C(c2ccc(Cl)cc2)CC1c1sc(Cl)nc1Cl` (configuration not stated), for which the growth in the assay with K-562 leukemia was 66.1%; with MALME-3M melanoma it was 94.8%; in the assay on MDA-MB-231 breast, 82.1%; in the assay on RXF 393 renal, 80.5%; in the assay with SF-268 CNS, 80.1%; in the assay on SF-295 CNS, 80.3%. For the same molecule, the growth in the assay on SF-539 CNS was 104%; in the assay on UACC-257 melanoma, 91.9%; in the assay on M14 melanoma, 94.6%; with HCT-15 colon it was 96.3%; in the assay with HT29 colon it was 64.2%; in the assay with SNB-75 CNS, 84.3%. Further, the growth is 66.9% in the assay with SNB-19 CNS; 71.2% in the assay with U251 CNS; 72.8% with PC-3 prostate; 89.5% in the assay with SK-MEL-5 melanoma; 88.4% in the assay on LOX IMVI melanoma; 94.7% with SK-MEL-28 melanoma. Further, the growth in the assay with SK-MEL-2 melanoma was 84.9%.
